Assay results from PubChem BioAssay AID1063 (University of Pittsburgh Molecular Library Screening Center, 2008).
Several values for one entry are separate records, joined by “and”; a condition that tells them apart may be missing. Identical values can stand only once. Among all 200,000 compounds or so, about 18,000 (9%) were called active. The sample holds actives, similar compounds and a random draw of the others, so the mix is not that of the screen. No stated cut-off is given here; in the data, active means inhibition above about 50%; inactive means the rest. A structure can be active in one record and inactive in another.

experiment: antileishmanial activity against promastigotes – primary screen (AID 1063); conditions: Leishmania major promastigotes, resazurin fluorescence viability; at 10 µM; stronger effect = higher value;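 further: promastigotes grown with compound for 44 hours at 28 °C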

| SMILES | inhibition |
| --- | --- |
| CNC(=O)COc1ccc(S(=O)(=O)Nc2ccccc2)cc1 | -0.21% (inactive) |
| Cc1cc(C)c2c(NC(=O)C3CC3)nn(C)c2n1 | -2.35% (inactive) |
| COc1ccc(CN2CN(C(C)C)CSC2=S)cc1 | 96.4% (active) |
| COC(=O)C1=C(N)Oc2cc(C)oc(=O)c2C1c1cccnc1 (stereo not drawn) | 42.3% (inactive) |
| Cc1cnc(C(=O)OCC(=O)N2CCc3ccccc32)cn1 | 5.21% (inactive) |
| Cc1c(CN2CCCCC2)c(O)n(CCO)c(=O)c1C#N | 3.34% (inactive) |
| CCCOc1ccc(Cn2ccnc2)cc1[N+](=O)[O-] | 85.9% (active) |
| CC(C)C(O)C1CCN(Cc2nc(Cc3ccccc3Cl)no2)CC1 (stereo not drawn) | 1.45% (inactive) |
| CCN(CC)S(=O)(=O)c1ccc(N(C)CCc2ccc(OC)c(OC)c2)nc1 | 20.7% (inactive) |
| COc1ccc(C2Nc3ccccc3C(=O)N2c2ccc(F)cc2)cc1Cn1nnc2ccccc21 (stereo not drawn) | 20.3% (inactive) |
| COc1ccc(C2SCCN2S(=O)(=O)c2ccccc2)cc1OC (stereo not drawn) | 22.3% (inactive) |
| CCOC(=O)c1ccc(N/C(=N/S(=O)(=O)c2ccccc2)c2ccccc2)cc1 | 61.3% (active) |
| Cc1ccccc1CN1C[C@@H]2C[C@@H](c3ccc4nsnc4c3)N3CCC[C@@]23C1=O | 78.4% (active) |
| CCOc1ccc2c(c1)C(c1ccc(C)cc1)=NNC(c1ccc(C)cc1)=N2 | 17.4% (inactive) |
| CCOC(=O)CSc1nc2ccc(C)cc2[nH]1 | -4.89% (inactive) |
| Cc1ccc(S(=O)(=O)CCC(=O)OCc2ccccc2)cc1 | -3.07% (inactive) |
| Cc1cccc(C2=N/C(=C/c3cccs3)C(=O)O2)c1 | 1.4% (inactive) |
| Cc1ccc(S(=O)(=O)N2CCN(C(=O)c3cccs3)CC2)cc1 | -4.13% (inactive) |
| CC(N=Cc1nc(-c2ccccc2)oc1O)c1ccccc1 (stereo not drawn) | -1.28% (inactive) |
| O=C(O)/C=C/c1ccc(S(=O)(=O)N2CCCCCC2)cc1 | -3.02% (inactive) |
| O=C(Nc1ccc([N+](=O)[O-])cc1)C1CC12CCC2 (stereo not drawn) | 2.36% (inactive) |
| CCN(CC)CCNC(=O)Cn1cnc2sc(C)c(S(=O)(=O)N3CCOCC3)c2c1=O | -1.31% (inactive) |
| CCOC(=O)c1ccc[n+](CC(=O)Nc2ccccc2OC(F)F)c1 | 1.13% (inactive) |
| O=C(O)C1C2CC2CN1C(=O)c1ccc(Cl)cc1Cl (stereo not drawn) | -2.09% (inactive) |
| CCOC(=O)C(=Cc1ccccc1OC)C(=O)OCC | 53.7% (active) |

| SMILES | inhibition |
| --- | --- |
| CC(C)CCNC(=O)c1cccnc1Sc1ccccc1 | 32.8% (inactive) |
| Cc1nn(C)c(C)c1Sc1ccccc1N | -5.83% (inactive) |
| CCC(C)NCC(=O)Nc1ccc([N+](=O)[O-])cc1C(=O)Nc1ccccc1F (stereo not drawn) | 11.7% (inactive) |
| N#Cc1cc([N+](=O)[O-])ccc1Oc1cccc(/C=N/NC(=O)c2ccc(Cl)cc2)c1 | 15.7% (inactive) |
| CN1CCC(OC(=O)COc2ccc(Cl)cc2Cl)CC1 | 1.67% (inactive) |
| CCCN(CC(=O)Nc1ccc(OC)c(OC)c1)CC(=O)Nc1ccc(F)c(F)c1F | -4.92% (inactive) |
| Cc1nc2ccccc2c2oc(C(=O)NCCCN3CCC(C)CC3)cc12 | 24% (inactive) |
| COc1cc(OC)cc(C(=O)NCC(=O)OCc2csc(-c3ccccc3)n2)c1 | 34.9% (inactive) |
| NS(=O)(=O)c1ccc(Nc2nc(-c3ccccc3)cs2)cc1 | 81.2% (active) |
| COC(=O)C1NN=C(C(=O)c2ccc(Br)cc2)C1c1cccc(Br)c1 (stereo not drawn) | 24.8% (inactive) |
| CC12CCC(C(=O)N(NC(=O)c3ccccc3O)C1=O)C2(C)C (stereo not drawn) | 69.9% (active) |
| Cc1ccc(Cl)cc1NC(=S)N(CCN(C)C)Cc1cccs1 | 18.3% (inactive) |
| Oc1ccc(N2CCN(C(=S)NCc3ccccc3)CC2)cc1 | 53.4% (active) |
| CC(=O)NC1C(Oc2ccc(C)cc2)OC2COC(c3ccco3)OC2C1O (stereo not drawn) | 54.2% (active) |
| CC1CCCCC1NC(=O)COC(=O)Cc1ccc(Br)cc1 (stereo not drawn) | -8.18% (inactive) |
| CCOCCCNC(=O)C(NC(=O)Cc1c[nH]c2ccccc12)c1ccc(OC)cc1 (stereo not drawn) | -7.71% (inactive) |
| CCC(CC)C(=O)N1CCN(c2cccc(C)c2C)CC1 | -3.72% (inactive) |
| CC1=C(C)CC(C(=O)NC(C)CCc2ccccc2)C(C(=O)O)C1 (stereo not drawn) | 17.2% (inactive) |
| COC(=O)c1ccc(CSc2nnc(N)s2)o1 | -5.93% (inactive) |
| CCOC(=O)N1CCN(C(=O)CSc2nc(C)nc3c2c(=O)n(C)c(=O)n3C)CC1 | 8.12% (inactive) |
| S=c1[nH]nc(NCCc2ccccc2)s1 | -6.01% (inactive) |
| Cc1cccc(C)c1OCC(O)CN1CCCCC1 (stereo not drawn) | -0.13% (inactive) |
| COc1ccc(/C=C2\CCc3ccccc3C2=O)c(OC)c1OC | 8.72% (inactive) |
| COCc1c(C(=O)OCc2c(C)noc2C)oc2ccccc12 | -3.77% (inactive) |
| CCCCn1ccnc1C(=O)c1cccc(S(=O)(=O)N2c3ccccc3CC2C)c1 (stereo not drawn) | 0.6% (inactive) |

| SMILES | inhibition |
| --- | --- |
| O=C(c1ccc2c(c1)N(Cc1ccc(F)cc1)C(=O)c1ccccc1S2(=O)=O)N1CCN(c2ccccn2)CC1 | 97% (active) |
| CN(C)c1ccc(C(CNC(=O)c2ccc(F)cc2)c2c[nH]c3ccccc23)cc1 (stereo not drawn) | 96.3% (active) |
| Cc1cc(OCC(=O)NC2CCN(C)CC2)ccc1[N+](=O)[O-] | 55% (active) |
| CCSc1nc2c(c(=O)[nH]1)C(c1cccnc1)C(C(=O)OC(C)C)=C(C)N2 (stereo not drawn) | 56% (active) |
| CC1=NCCN1S(=O)(=O)c1cccc([N+](=O)[O-])c1 | 0.00784% (inactive) |
| COc1ccc(N2CCN(C(=O)CNS(=O)(=O)c3ccc(C)c(C)c3)CC2)cc1 | 6.23% (inactive) |
| COc1ccc(CCN(C)C(=O)C2CCCN(Cc3ccc(OC)c(OC)c3)C2)cc1OC (stereo not drawn) | -6.68% (inactive) and 55.5% (active) |
| COC(=O)c1ccc(NC(=O)CSc2nnc(-c3ccncc3)n2C)cc1 | 5.08% (inactive) |
| O=C(CN(CC1CCCO1)C(=O)CNS(=O)(=O)c1ccc(F)cc1)NCc1ccco1 (stereo not drawn) | -10% (inactive) |
| O=c1[nH]c(CN2CCN(S(=O)(=O)c3ccc4c(c3)OCCO4)CC2)nc2sc3c(c12)CCCC3 | 26.5% (inactive) |
| CCC(C)(C(=O)Nc1ccccc1C)N(C(=O)CNC(C)=O)c1ccc(C)cc1 (stereo not drawn) | -4.62% (inactive) |
| CCOC(=O)C1CCCN(C(=O)COc2ccc(N(C)S(=O)(=O)c3ccc(C)cc3)cc2)C1 (stereo not drawn) | 27.7% (inactive) |
| Cc1cccc(Nc2nc3c(S(=O)(=O)c4ccccc4)nnn3c3ccccc23)c1C | 57.1% (active) |
| O=C(CCc1ccccc1)NNC(=O)c1ccc(Br)cc1 | -3.53% (inactive) |
| Fc1cc(F)c2nc(N3CCOCC3)sc2c1 | -5.44% (inactive) |
| O=C(Nc1ccccc1)OCc1cn(-c2ccc(Cl)cc2)nn1 | -4.84% (inactive) |
| CSc1ccc(/C=N\NC(=O)COc2ccc(Cl)cc2Br)cc1 | -9.17% (inactive) |
| CCCc1cc(=O)[nH]c(SCC(=O)N2CCN(S(=O)(=O)c3ccc(C)cc3C)CC2)n1 | 63% (active) |
| CN(C)C(=O)N1CCNCC1 | -4.41% (inactive) |
| COCCCNC(=S)NCCNc1nc2cc(C)c(C)cc2cc1C#N | 19.8% (inactive) |
| CC(C)OC(=O)CN1C(=O)c2ccccc2C1=O | 14.7% (inactive) |
| OCCC1CN(Cc2ccc(Oc3ncccn3)cc2)CCN1CCc1ccccc1 (stereo not drawn) | 59.6% (active) |
| COc1cc(/C=C2\SC(=S)N(Nc3ncc(C(F)(F)F)cc3Cl)C2=O)cc(OC)c1OC | -11.1% (inactive) |
| Cc1ccc(C(C[N+](=O)[O-])c2c(C)cc3ccccn23)cc1 (stereo not drawn) | 100% (active) |
| COCCN(C(=O)CCC(=O)Nc1nccs1)C(C(=O)NC(C)(C)C)c1ccc(Cl)cc1 (stereo not drawn) | -1.47% (inactive) |

| SMILES | inhibition |
| --- | --- |
| N#C/C(=C\c1ccc(N2CCOCC2)o1)C(=O)N1CCOCC1 | 39.9% (inactive) |
| Cc1ccc(CN2CCC(N3CCC(C(=O)NCC4CCCO4)CC3)CC2)o1 (stereo not drawn) | -6.4% (inactive) |
| O=C(NNS(=O)(=O)c1ccc(F)cc1)c1cnccn1 | -7.62% (inactive) |
| CCOc1cc(NC(=O)c2ccccn2)c(OCC)cc1NC(=O)c1ccc(OC)cc1 | -3.96% (inactive) |
| O=C(NCc1nnc(SCC(=O)N2CCC(Cc3ccccc3)CC2)o1)c1ccco1 | 25% (inactive) |
| O=C(COc1ccc(Cl)cc1[N+](=O)[O-])N1CCCCC1 | -1.15% (inactive) |
| Cc1ccc(C(C(=O)NC2CCCC2)N(Cc2ccco2)C(=O)CCC(=O)Nc2ccccn2)cc1 (stereo not drawn) | -1.72% (inactive) |
| COc1cc(/C=C(\C#N)C(=O)Nc2ccc3ccccc3c2)c([N+](=O)[O-])cc1OC | -8.56% (inactive) |
| O=C(NCc1ccncc1)C(=O)NCc1ccco1 | -7.02% (inactive) |
| Cc1ccc(Nc2ccc(C(N)=O)cc2[N+](=O)[O-])cc1 | -4.3% (inactive) |
| Cc1cccc(NC(=O)c2sc(-c3ccccc3)nc2-c2ccc([N+](=O)[O-])cc2)c1 | 99.5% (active) |
| COc1cccc(CN(C)CC(=O)Nc2ccccc2C(=O)Nc2ccccc2)c1 | 16.9% (inactive) |
| CSCCNCc1cn(-c2ccc(F)cc2F)nc1-c1ccccc1C | 15.5% (inactive) |
| COc1ccc(N(Cc2cc3cc(OC)ccc3[nH]c2=O)S(C)(=O)=O)cc1 | 2.96% (inactive) |
| O=C1CCCC2=C1C(c1cccs1)CC(=O)N2c1ccc(F)cc1 (stereo not drawn) | 4.07% (inactive) |
| COCCN(Cc1nc(-c2ccc(C(F)(F)F)cc2)no1)C(C)C | 0.28% (inactive) |
| C=CCn1c(COc2ccc(F)cc2)nnc1SCC(=O)Nc1cccc(S(N)(=O)=O)c1 | 1.1% (inactive) |
| CCN(CC)S(=O)(=O)c1cc([N+](=O)[O-])ccc1N=Nc1c(O)n(C)c2ccccc12 | 65.5% (active) |
| CC1CN(CCOc2ccccc2[N+](=O)[O-])CC(C)O1 (stereo not drawn) | 8.57% (inactive) |
| Cc1ccc(N(C(=O)c2ccc(S(=O)(=O)N(C)C)cc2)C2C=CS(=O)(=O)C2)cc1 (stereo not drawn) | 5.35% (inactive) |
| COc1cc(C)c(S(=O)(=O)N2CCOCC2)c(C)c1C | -1.23% (inactive) |
| CC(C)Nc1nnc(SCC(=O)/C=C2\N(C)c3ccccc3C2(C)C)s1 | 2.98% (inactive) |
| NS(=O)(=O)c1ccc(CCNC(=O)c2ccc(Cl)cc2[N+](=O)[O-])cc1 | 6.41% (inactive) |
